Test results taken from PubChem BioAssay.
Calls of active or inactive are those of the source.

Tests used:
[1] = test system: XIP peptide (Xip251-270) binding; assay: small-molecule binders of XIP peptide, primary screen, biochemical, small-molecule microarray, fluorescence 635/667 nm, 0.1 µg/mL protein (AID 1182); details: fluorescent protein binding, 635 nm, higher = more signal, called active from +8 up or from −8 down
[2] = test system: XIP peptide (Xip251-270); assay: small-molecule binders of XIP peptide, primary screen, biochemical, small-molecule microarray, fluorescence 635/667 nm, 0.5 µg/mL protein (AID 1183); details: small-molecule microarray binding, fluorescence 635 nm; higher = more signal
[3] = Plasmodium falciparum growth inhibition, primary screen, strain 3D7, DAPI fluorescence, 100 nL (AID 1184);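 also: parasites grown inside human red blood cells in medium with human serum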; details: P. falciparum 3D7 growth, 3 d, higher = more signal
[4] = biological target: Homeobox protein Hox-A13 (Mus musculus) (UniProt Q62424); assay: inhibitors of HoxA13-DNA binding, primary screen, biochemical, fluorescence polarization, labeled oligonucleotide (AID 1185); details: 15 min, higher = more signal, called active from +8 up or from −8 down
Homeobox protein Hox-A13 (Mus musculus), sequence (Q62424 whole entry, looked up): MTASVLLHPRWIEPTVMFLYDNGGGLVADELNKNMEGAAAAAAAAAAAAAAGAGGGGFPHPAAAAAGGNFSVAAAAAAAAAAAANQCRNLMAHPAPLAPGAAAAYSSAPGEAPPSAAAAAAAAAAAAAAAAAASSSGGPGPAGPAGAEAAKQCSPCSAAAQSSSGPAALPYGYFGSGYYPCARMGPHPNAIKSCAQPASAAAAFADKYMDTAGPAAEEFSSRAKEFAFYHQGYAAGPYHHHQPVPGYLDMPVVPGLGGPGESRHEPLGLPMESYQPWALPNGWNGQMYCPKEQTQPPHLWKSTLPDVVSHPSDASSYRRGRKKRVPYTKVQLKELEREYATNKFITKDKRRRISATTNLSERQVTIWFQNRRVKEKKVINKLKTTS

Structure (SMILES)	composite z-score [1]	composite z-score [2]	z-score [3]	z-score [4]
COC(=O)CC=C[C@@H](C)[C@@H](C=NOC[C@@H](O)COCc1ccco1)OC	0.146 (inactive)	0.338	0.715	-0.341 (inactive)
COc1ccc(COC(=O)NN=C2C[C@@H](O)[C@@H](O)[C@@H]3[C@@H]4C(=O)N(C[C@@H]5CCCO5)C(=O)[C@@H]4CC[C@@H]23)cc1	-0.155 (inactive)	0.744	-0.0701	0.903 (inactive)
CO[C@@H]1C=CCC(=O)N[C@@H](C)C(=O)OC[C@@H](OC)[C@H](C)C=CCC(=O)OC[C@H]1C	0.551 (inactive)	0.744	-0.523	-0.0745 (inactive)
O=C1C[C@H](c2ccccc2)[C@H](c2ccc(Br)cc2)O1	-0.112 (inactive)	-0.0581	0.467	-0.403 (inactive)
COc1ccc(O[C@H]2C=C[C@@H](c3ccccc3)O[C@@H]2COC(=O)CCC(C)=NOC[C@@H](O)COCc2ccco2)cc1	-0.0073 (inactive)	-0.448	0.048	-5.52 (inactive)
CCOC(=O)CCN1C(=O)[C@H]2[C@H]3[C@H](O)[C@H](O)CC(=NOCC=C(C)CCC=C(C)C)[C@@H]3CC[C@H]2C1=O	0.257 (inactive)	0.613	0.664	-1.21 (inactive)
COc1ccc(COC(=O)NN=C2C[C@@H](O)[C@@H](O)[C@@H]3[C@@H]4C(=O)N(Cc5ccccc5)C(=O)[C@@H]4CC[C@@H]23)cc1	-0.662 (inactive)	0.0404	0.0711	0.19 (inactive)
COC(=O)CC=C[C@@H](C)[C@@H](C=NOC(C)CN1CCCc2nc(C)c(C)cc21)NS(=O)(=O)c1ccc(C)cc1 (some centres not stated)	0.364 (inactive)	0.624	0.135	-7.74 (inactive)
